# Several values for one entry are separate records, joined by “and”; a condition that tells them apart may be missing. Equal entries are not always repeated. Inconclusive results are not listed. A call without a number means that no potency is given here. Activity calls are given as the source filed them. Unless noted, calls follow the shape of the full dose curve.
# Key:
# [1] = biological target: Peroxisome proliferator-activated receptor delta (Homo sapiens) (UniProt Q03181); assay: qHTS assay for small molecule agonists of peroxisome proliferator-activated receptor delta signaling (AID 588534)
# Peroxisome proliferator-activated receptor delta (Homo sapiens), sequence (Q03181 whole entry, looked up): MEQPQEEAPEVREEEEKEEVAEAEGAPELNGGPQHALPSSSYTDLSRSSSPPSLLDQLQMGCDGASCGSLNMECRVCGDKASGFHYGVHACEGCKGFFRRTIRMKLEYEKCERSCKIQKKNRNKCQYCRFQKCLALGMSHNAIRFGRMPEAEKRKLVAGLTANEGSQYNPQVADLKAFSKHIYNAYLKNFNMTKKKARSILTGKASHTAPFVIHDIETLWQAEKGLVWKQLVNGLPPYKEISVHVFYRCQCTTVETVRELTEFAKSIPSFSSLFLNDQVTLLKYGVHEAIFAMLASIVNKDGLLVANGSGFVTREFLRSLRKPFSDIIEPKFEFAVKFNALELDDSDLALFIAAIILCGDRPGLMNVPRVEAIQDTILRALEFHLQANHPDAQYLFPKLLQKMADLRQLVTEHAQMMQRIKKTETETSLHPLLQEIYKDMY
# Method in brief: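 Fluorescence from CCF4 substrate cleavage by beta-lactamase reporter, read 2 hrs at RT, measured agonist activity. Compounds were tested with 18 hrs exposure at 37 C. Concentration-response data fitted to Hill equation.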
# [2] = qHTS assay for small molecule antagonists of peroxisome proliferator-activated receptor delta signaling (AID 588535; active = well fitted inhibition curve with a large enough effect in the signal ratio, with a control signal flat, not every such curve was filed as active; the % refers to the signal ratio;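 as to max response: cells co-treated with a PPAR-delta agonist as stimulator during compound exposure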); settings: HEK293T PPARd-UAS-bla, beta-lactamase FRET ratio, 18 h; 460 nm channel
# Method in brief: (§1)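 HEK293T PPAR-delta-UAS-bla cells, 4000/well, 2% charcoal/dextran FBS; 5 h 37 C; cpd titration; 18 h 37 C; CCF4 2 h RT; FI 460/530 nm; Hill fit → IC50, efficacy.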
# [3] = biological target: Peroxisome proliferator-activated receptor delta (Homo sapiens) (UniProt Q03181); assay: as above
# Method in brief: as §1
# [4] = biological target: Peroxisome proliferator-activated receptor gamma (Homo sapiens) (UniProt P37231); assay: qHTS assay for small molecule agonists of peroxisome proliferator-activated receptor gamma signaling (AID 588536; active = well fitted curve in the direction sought with a large enough effect in the signal ratio, with a control signal flat, not every such curve was filed as active; the % refers to the signal ratio)
# Peroxisome proliferator-activated receptor gamma (Homo sapiens), sequence (P37231 whole entry, looked up): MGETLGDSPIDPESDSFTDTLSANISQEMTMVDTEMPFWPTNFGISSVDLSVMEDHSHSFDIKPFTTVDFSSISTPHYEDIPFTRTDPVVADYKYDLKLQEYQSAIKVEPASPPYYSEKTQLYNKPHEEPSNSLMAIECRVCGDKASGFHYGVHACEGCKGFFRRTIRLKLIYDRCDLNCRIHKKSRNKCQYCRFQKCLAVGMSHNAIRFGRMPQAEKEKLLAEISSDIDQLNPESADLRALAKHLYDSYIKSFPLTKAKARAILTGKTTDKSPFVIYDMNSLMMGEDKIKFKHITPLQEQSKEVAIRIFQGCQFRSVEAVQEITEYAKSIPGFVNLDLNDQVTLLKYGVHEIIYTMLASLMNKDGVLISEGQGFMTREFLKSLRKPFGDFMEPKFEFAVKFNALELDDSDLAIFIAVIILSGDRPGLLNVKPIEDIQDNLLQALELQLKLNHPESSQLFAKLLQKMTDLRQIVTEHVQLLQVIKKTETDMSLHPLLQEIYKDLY
# Method in brief: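 HEK293 UAS-bla reporter line, 1% charcoal/dextran FBS; titration, 16 h, 37 C; CCF4 loading 2 h RT; fluorescence 460/530 nm. Normalized to rosiglitazone 2 uM = 100%, DMSO = 0%.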
# [5] = biological target: Peroxisome proliferator-activated receptor gamma (Homo sapiens) (UniProt P37231); assay: qHTS assay for small molecule antagonists of peroxisome proliferator-activated receptor gamma signaling (AID 588537; active = well fitted inhibition curve with a large enough effect in the signal ratio, with a control signal flat, not every such curve was filed as active; the % refers to the signal ratio;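 also: reporter cells co-stimulated with 50 nM rosiglitazone agonist during compound treatment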)
# Method in brief: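 Antagonist mode, beta-lactamase reporter in HEK293; charcoal/dextran FBS 1%; 3000 cells/well, 37 C 6-6.5 h; cpd titration + rosiglitazone 50 nM final, 16 h 37 C; CCF4, 2 h RT; 460/530 nm; Hill fit → IC50, efficacy.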
# [6] = biological target: Vitamin D3 receptor (Homo sapiens) (UniProt P11473); assay: qHTS assay for small molecule antagonists of vitamin D receptor signaling (AID 588541);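 also: receptor activated by calcitriol during compound treatment; series mostly up to about 77 µM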
# Vitamin D3 receptor (Homo sapiens), sequence (P11473 whole entry, looked up): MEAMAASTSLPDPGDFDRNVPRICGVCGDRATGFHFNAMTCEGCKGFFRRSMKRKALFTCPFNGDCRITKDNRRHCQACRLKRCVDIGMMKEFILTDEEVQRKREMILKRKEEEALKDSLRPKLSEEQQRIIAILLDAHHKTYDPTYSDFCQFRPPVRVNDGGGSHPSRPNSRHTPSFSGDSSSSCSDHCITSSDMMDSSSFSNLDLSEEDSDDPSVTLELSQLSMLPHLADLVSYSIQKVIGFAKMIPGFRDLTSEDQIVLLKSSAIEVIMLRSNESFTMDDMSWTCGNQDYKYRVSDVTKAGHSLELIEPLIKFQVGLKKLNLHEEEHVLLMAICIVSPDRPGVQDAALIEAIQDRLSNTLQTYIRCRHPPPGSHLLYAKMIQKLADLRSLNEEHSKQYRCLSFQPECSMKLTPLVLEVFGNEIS
# Method in brief: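 Antagonist-mode beta-lactamase reporter assay: HEK293T VDR-UAS-bla cells were exposed to titrated compound alongside 1-alpha,25-dihydroxyvitamin D3 at 3 nM final for 16 h. Values were normalized to the 50 nM agonist control and DMSO basal, with IC50 and efficacy from Hill equation fits.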
# [7] = biological target: Vitamin D3 receptor (Homo sapiens) (UniProt P11473); assay: qHTS assay for small molecule agonists of vitamin D receptor signaling (AID 588543)
# Method in brief: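 qHTS in agonist mode: compound titrations stimulate a VDR-driven β-lactamase reporter in HEK293T cells over 16 h at 37 °C. Response normalized to 50 nM 1α,25-dihydroxyvitamin D3 = 100%, DMSO = 0%; Hill fitting gives EC50 and maximal response.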
# [8] = qHTS assay for small molecule agonists of retinoid X receptor alpha signaling (AID 588544); settings: HEK293T RXRa-UAS-bla, beta-lactamase reporter, 18 h; 530 nm emission
# [9] = biological target: Retinoic acid receptor RXR-alpha (Homo sapiens) (UniProt P19793); assay: as above
# Retinoic acid receptor RXR-alpha (Homo sapiens), sequence (P19793 whole entry, looked up): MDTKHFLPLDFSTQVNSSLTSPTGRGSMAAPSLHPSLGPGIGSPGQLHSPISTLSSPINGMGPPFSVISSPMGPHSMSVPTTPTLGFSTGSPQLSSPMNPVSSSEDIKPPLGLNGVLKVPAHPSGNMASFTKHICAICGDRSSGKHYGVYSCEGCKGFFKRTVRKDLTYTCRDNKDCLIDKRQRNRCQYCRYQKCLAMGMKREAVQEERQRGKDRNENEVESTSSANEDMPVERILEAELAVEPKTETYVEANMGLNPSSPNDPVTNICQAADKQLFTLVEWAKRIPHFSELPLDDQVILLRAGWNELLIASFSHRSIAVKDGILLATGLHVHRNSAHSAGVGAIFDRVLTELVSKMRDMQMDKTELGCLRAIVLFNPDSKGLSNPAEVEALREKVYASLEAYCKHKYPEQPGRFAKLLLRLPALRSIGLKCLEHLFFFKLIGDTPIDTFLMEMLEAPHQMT
# [10] = biological target: Thyroid hormone receptor beta (Homo sapiens) (UniProt P10828); assay: qHTS assay for small molecule agonists of thyroid hormone receptor beta signaling (AID 588545)
# Thyroid hormone receptor beta (Homo sapiens), sequence (P10828 whole entry, looked up): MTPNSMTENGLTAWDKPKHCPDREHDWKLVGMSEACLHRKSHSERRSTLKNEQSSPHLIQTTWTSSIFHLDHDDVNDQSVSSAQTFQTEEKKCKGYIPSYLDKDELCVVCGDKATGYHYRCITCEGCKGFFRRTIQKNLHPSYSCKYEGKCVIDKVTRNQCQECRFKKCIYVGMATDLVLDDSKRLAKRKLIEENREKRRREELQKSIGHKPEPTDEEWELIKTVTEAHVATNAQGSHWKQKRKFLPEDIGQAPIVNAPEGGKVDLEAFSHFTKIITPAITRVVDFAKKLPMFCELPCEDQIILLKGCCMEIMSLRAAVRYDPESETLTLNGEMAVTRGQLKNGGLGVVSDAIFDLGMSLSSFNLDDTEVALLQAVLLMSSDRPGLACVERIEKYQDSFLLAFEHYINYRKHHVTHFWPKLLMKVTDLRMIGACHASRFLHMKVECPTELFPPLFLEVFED
# Method in brief: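 TR-UAS-bla GripTite HEK 293 cells (2500/well, medium with 2% charcoal/dextran FBS) were treated in agonist mode for 18 h at 37 C, titrated. Beta-lactamase was read by CCF4 ratio after 2 h; normalized to 10 nM T3 (100%) and DMSO, Hill-fitted for EC50 and efficacy.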
# [11] = qHTS assay for small molecule antagonists of retinoid X receptor alpha signaling (AID 588546; active = well fitted inhibition curve with a large enough effect in the signal ratio, with a control signal flat, not every such curve was filed as active; the % refers to the signal ratio;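 also: cells stimulated with 9-cis-retinoic acid as agonist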); settings: HEK293T RXRa-UAS-bla, beta-lactamase ratio, antagonist mode; measured here: W530 green channel, cytotoxicity proxy
# Method in brief: (§2)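 Beta-lactamase reporter inhibition, read as CCF4 fluorescence ratio (ex 405, em 460/530 nm) after 2 h at RT. HEK293T UAS-bla cells, 2500/well, were stimulated with 9-cis-RA at 500 or 100 nM final alongside test compound for 18 h at 37 C.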
# [12] = biological target: Retinoic acid receptor RXR-alpha (Homo sapiens) (UniProt P19793); assay: as above; settings: HEK293T RXRa-UAS-bla, beta-lactamase ratio, antagonist mode
# Method in brief: as §2
# [13] = biological target: Voltage-gated inwardly rectifying potassium channel KCNH2 (Homo sapiens) (UniProt Q12809); assay: qHTS Assay for Small Molecule Inhibitors of the Human hERG Channel Activity (AID 588834; active = well fitted inhibition curve with a large enough effect;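 also: top concentration of the series differs between compounds; lower thallium flux fluorescence means stronger hERG block; nearly all actives have a fitted effect of over 50% in size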)
# Voltage-gated inwardly rectifying potassium channel KCNH2 (Homo sapiens), sequence (Q12809 whole entry, looked up): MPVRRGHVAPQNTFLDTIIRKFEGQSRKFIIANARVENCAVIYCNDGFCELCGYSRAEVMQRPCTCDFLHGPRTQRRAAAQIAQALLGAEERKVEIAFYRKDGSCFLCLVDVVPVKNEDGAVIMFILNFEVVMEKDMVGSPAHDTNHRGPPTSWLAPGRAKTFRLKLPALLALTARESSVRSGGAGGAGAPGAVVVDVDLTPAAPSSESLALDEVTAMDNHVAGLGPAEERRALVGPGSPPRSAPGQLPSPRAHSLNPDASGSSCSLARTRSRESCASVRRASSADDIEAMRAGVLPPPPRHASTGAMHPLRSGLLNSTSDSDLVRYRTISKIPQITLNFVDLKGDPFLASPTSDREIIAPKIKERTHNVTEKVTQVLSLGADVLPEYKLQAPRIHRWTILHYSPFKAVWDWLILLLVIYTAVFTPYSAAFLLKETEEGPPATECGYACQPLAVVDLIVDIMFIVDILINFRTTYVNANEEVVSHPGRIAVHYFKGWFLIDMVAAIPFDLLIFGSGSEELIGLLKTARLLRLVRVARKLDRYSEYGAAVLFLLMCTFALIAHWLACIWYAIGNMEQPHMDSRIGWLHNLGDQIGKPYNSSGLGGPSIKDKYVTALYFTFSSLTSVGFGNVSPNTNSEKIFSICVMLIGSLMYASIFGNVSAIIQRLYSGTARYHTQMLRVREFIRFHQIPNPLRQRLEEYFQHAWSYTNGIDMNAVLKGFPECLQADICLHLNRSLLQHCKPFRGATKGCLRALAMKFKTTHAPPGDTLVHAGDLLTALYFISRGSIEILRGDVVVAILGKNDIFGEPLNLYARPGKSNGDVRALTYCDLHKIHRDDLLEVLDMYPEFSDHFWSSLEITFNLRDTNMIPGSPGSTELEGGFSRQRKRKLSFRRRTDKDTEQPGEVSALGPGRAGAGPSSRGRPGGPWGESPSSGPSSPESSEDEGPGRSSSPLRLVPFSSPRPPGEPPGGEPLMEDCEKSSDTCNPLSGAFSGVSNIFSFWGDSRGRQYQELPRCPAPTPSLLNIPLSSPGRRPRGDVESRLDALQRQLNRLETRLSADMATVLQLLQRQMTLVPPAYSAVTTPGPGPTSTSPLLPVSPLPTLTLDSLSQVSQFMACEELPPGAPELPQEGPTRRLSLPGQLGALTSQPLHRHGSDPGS
# Method in brief: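 Measured: FluxOR fluorescence after thallium stimulation in U2OS cells transduced with hERG by baculovirus. Compounds pre-incubated around 10 min; medium Opti-MEM with 2% FCS. AC50 from Hill equation.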
# [14] = biological target: Thyroid hormone receptor beta (Homo sapiens) (UniProt P10828); assay: qHTS assay for small molecule antagonists of thyroid hormone receptor beta signaling (AID 588547; active = well fitted inhibition curve with a large enough effect in the signal ratio, with a control signal flat, not every such curve was filed as active; the % refers to the signal ratio;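 also: cells stimulated with 0.4 nM T3 agonist during compound exposure; series mostly up to about 77 µM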); settings: TR-UAS-bla HEK293, beta-lactamase ratio, antagonist mode, 18 h
# Method in brief: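 Inhibition of T3-driven (0.4nM final) beta-lactamase reporter activity was measured over 0.59 nM to 92 uM compound after 18 h at 37 C. The cells were GripTite HEK293 TR-UAS-bla in charcoal/dextran-stripped serum, with CCF4 ratio read-out and IC50 from Hill fits.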
# [15] = biological target: Luciferin 4-monooxygenase (Photinus pyralis) (UniProt P08659); assay: Biochemical firefly luciferase enzyme assay for NPC (AID 624030; active = well fitted inhibition curve with a large enough effect; also: nearly all actives have a fitted effect of over 70% in size; also: potency is read from the fitted curve at half-maximal effect)
# Luciferin 4-monooxygenase (Photinus pyralis), sequence (P08659 whole entry, looked up): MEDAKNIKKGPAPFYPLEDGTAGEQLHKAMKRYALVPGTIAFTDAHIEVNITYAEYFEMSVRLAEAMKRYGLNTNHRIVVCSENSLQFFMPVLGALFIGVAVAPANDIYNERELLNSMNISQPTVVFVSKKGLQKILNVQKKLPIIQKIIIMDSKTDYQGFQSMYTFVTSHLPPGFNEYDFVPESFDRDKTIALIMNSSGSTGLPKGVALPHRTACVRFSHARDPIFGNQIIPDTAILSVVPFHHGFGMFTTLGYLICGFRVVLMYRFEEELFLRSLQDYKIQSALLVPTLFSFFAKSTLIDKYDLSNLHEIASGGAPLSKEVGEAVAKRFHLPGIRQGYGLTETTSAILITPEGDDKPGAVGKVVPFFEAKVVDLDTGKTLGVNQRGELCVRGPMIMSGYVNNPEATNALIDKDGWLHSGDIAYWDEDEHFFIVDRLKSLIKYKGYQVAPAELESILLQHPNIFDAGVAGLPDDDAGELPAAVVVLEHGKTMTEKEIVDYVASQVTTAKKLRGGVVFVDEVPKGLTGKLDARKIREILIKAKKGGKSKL
# Method in brief: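 Direct inhibition of firefly luciferase enzyme (10 nM final, 50 mM Tris Acetate) assessed by luminescence within 5 minutes. Percent activity scaled between DMSO and PTC124 positive control, with concentration-effect curves classified by fit quality and response.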
smiles,measurement,setting,value
CC1=NN(c2ccccc2)C(=O)C1,outcome,[1],inactive
CC(C)(C)c1ccc(O)c(O)c1,outcome,[1],inactive
CCCCCCCCc1ccc(O)cc1,outcome,[1],inactive
same,max response,[2],-43.1% and -32.6%
same,Potency,[3],inactive
same,outcome,[4],inactive
same,Potency,[5],inactive
same,Potency,[6],inactive
same,outcome,[7],inactive
same,max response,[8],-5.76% and -13.1%
same,Potency,[9],inactive
same,outcome,[10],inactive
same,max response,[11],-5.97%
same,max response,[12],-17.2% (inactive)
same,Potency,[13],inactive
Nc1cccc2c(N)cccc12,outcome,[1],inactive
same,max response,[2],0.56%
same,Potency,[3],inactive
CCCCCCCCOc1ccc(C(=O)c2ccccc2)c(O)c1,outcome,[1],inactive
Nc1ccc(N=Nc2ccccc2)cc1,outcome,[1],inactive
same,max response,[2],4.67%
same,Potency,[3],inactive
same,outcome,[4],inactive
same,Potency,[5],inactive
same,Potency,[6],inactive
same,outcome,[7],inactive
same,max response,[8],-10.7%
same,Potency,[9],inactive
same,outcome,[10],inactive
same,activity change % (negative = inhibition),[14],-2.63% (inactive)
same,Potency,[15],5.26 µM (active)
O=[N+]([O-])c1cc([N+](=O)[O-])c2ccccc2c1,outcome,[1],inactive
same,max response,[2],44.3%
same,Potency,[3],inactive
same,outcome,[4],inactive
same,Potency,[5],inactive
same,Potency,[6],inactive
same,outcome,[7],inactive
same,max response,[8],-2.69%
same,Potency,[9],inactive
same,outcome,[10],inactive
same,max response,[11],-9.65%
same,max response,[12],12.9% (inactive)
same,activity change % (negative = inhibition),[14],-11.2% (inactive)
same,Potency,[15],inactive

# — PubChem BioAssay (NCATS)
